The record followed here is PubChem BioAssay (NCATS).

Active and inactive are the calls of the source. The call rests on the fitted dose curve; in most records, active means well fitted activation curve with a large enough effect; inconclusive means small, poorly fitted or top-dose-only effect; inactive means flat fitted curve, though single readings scatter.

This assay is described as follows: Cellular Toxicity (caspase-3) N2a (AID 665).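 Further: compound exposure lasted 16 h at 37 °C before readout.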 The settings on record: N2a cells, luminescence, normalized: DMSO 0%, 10 µM staurosporine 100%; series mostly up to 92.2 µM. The source says: NIH Chemical Genomics Center [NCGC]
NIH Molecular Libraries Screening Centers Network [MLSCN]
National Institutes of Environmental Health Sciences [NIEHS]
National Toxicology Program [NTP]
We have developed a 1536-well cell-based assay for quantitative high throughput screening (qHTS) against a number of cell lines to determine in vitro caspase 3/7 activity of small molecules. This particular assay uses the N2a cell line which is derived from mouse neuroblastoma.
NCGC Assay Protocol Summary:
The Caspase-Glo 3/7 assay (Promega) is a homogeneous method to measure caspase-3 and caspase-7 activities in cultured cells. The quantitation of caspase 3/7 activity is based on the cleavage of a peptide-aminoluciferin substrate. After caspase cleaves the substrate the free aminoluciferin is liberated and serves as the substrate of luciferase, which generates the light. The luminescent signal is proportional to the amount of caspase 3/7 activity present.
Using the Caspase-Glo 3/7 assay, the amount of caspase 3/7 activity was measured in the N2a cells with complete culture medium following compound treatment for 16 hours. The assay was performed in opaque white 1536-well plates. In the screen, staurosporine and doxorubicin were used as positive controls. Library compounds were measured for their ability to cause the activation of caspase 3/7 in the cell line, as reflected by an increase in luminescence signal, in a concentration-dependent manner. Data were normalized to the controls for basal activity (DMSO only) and 100% stimulation (10 uM staurosporine). AC50 values were determined from concentration-response data modeled with the standard Hill equation.
qHTS protocol for caspase 3/7 assay in mouse N2a cell line
[Step] [Parameter] [Value] [Description]
1. Reagent; 5 uL; 1500 mouse N2a cells/well
2. Time; 5 hr; 37 °C incubation
4. Controls; 23 nL; doxorubicin 7 pM to 100 uM & staurosporine 1.4 pM to 20 uM
5. Time; 16 hr; 37 °C incubation
6. Reagent; 5 uL; Caspase-Glo 3/7 reagent
7. Time; 1 hr; Room Temperature
8. Detection; Luminescence; Viewlux plate reader
Keywords: caspase 3/7, apoptosis, mouse N2a cell line, luminescence, NTPHTS, NTPHTS_NCGC, NIEHS, EPA, DSSTox, MLSMR, MLSCN, NIH Roadmap, qHTS, NCGC
`Oc1ccccc1`: the result was inactive.
The same measure for `Cc1cc(C(C)(C)C)c(O)c(C(C)(C)C)c1`: “inactive”; for `CCCCC(CC)COC(=O)c1ccccc1C(=O)O` (centres undefined): “inactive”; for `Cc1ccc(O)cc1`: “inactive”.
Turning to `Brc1ccccc1-c1ccccc1`, the compound was classed as inactive.
With `CC(=O)OC/C=C(C)/C=C/C=C(C)/C=C/C1=C(C)CCCC1(C)C`, the compound was called inactive.
As for `O=C(Oc1ccccc1)c1ccccc1O`, the outcome was inactive.
On to `CC(C)(c1ccc(O)cc1)c1ccc(O)cc1`, for which the compound was called inactive.
Turning to `CC(C)C(C)(C)C(C)(C)C(C)(C)S`, the outcome was inactive.
Regarding `O=C(NO)c1ccccc1`, the compound was classed as inactive.
On to `c1ccc2occc2c1`, for which the result was inactive.
As for `COc1cc(C=O)ccc1O`, the compound was classed as inactive.
As to `Nc1ccc(O)cc1`, the compound was called inactive.
With `OCc1c[nH]c2ccccc12`, the outcome was inactive.
As to `Nc1cccc2c(N)cccc12`, the compound was called inactive.
For the compound `CC(C)(C)c1ccc(O)c(O)c1`, the result was inactive.
In the case of `C1=CC2C3C=CC(C3)C2C1` (centres undefined), the outcome was inactive.
In the case of `CCCC(=O)c1cc(O)c(O)cc1O` it was “inactive”; in that of `O=C(c1ccccc1)c1ccccc1`, “inactive”.
